# RPL19A-GFP yeast: alters RPL19A-GFP fluorescence in TOR pathway yeast screen; S. cerevisiae RPL19A-GFP strain, flow cytometry, 3 h; active compounds read low; percent response vs DMSO, % at 10 µM; 330,000 tested, 0.3% active;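 active = percent response vs DMSO below 50%; inconclusive = fewer than 70 events counted for the yeast strain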;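 also: median channel GFP fluorescence of the barcoded RPL19A-GFP strain; lower means less RPL19A-GFP as with rapamycin TOR inhibition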
# CIT2 TOR yeast: alters CIT2-GFP fluorescence in TOR pathway yeast screen. S. cerevisiae CIT2-GFP strain, flow cytometry, 3 h; 100 means same as DMSO wells. GFP response vs DMSO, % at 10 µM. 320,000 tested, 0.065% active;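 active = GFP response relative to DMSO above a set limit, near the screen mean plus 3 SD, cut at about 150% in these data; inconclusive = Fewer than 70 cells measured for a yeast strain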;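 also: ratio of well median GFP fluorescence to mean of DMSO wells on the plate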
# LAP4 TOR yeast: modulators of TOR pathway LAP4-GFP in S. cerevisiae; S. cerevisiae LAP4-GFP multiplex, flow cytometry GFP, 3 h; median GFP as percent of DMSO wells; GFP response vs DMSO, % at 10 µM; 320,000 tested, 0.34% active; AID 2023;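 active = GFP response vs DMSO above a set limit, about the screen mean plus 3 SD, cut at about 150% in these data; inconclusive = under 70 cell events counted for the yeast strain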
# AGP1-GFP MLPCN: alters AGP1-GFP fluorescence in TOR pathway yeast screen | S. cerevisiae AGP1-GFP multiplex flow cytometry, 3 h; GFP as percent of DMSO wells | GFP response vs DMSO, % at 10 µM | 320,000 tested, 0.02% active | AID 2066;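 active = GFP response relative to DMSO above a set limit, near screen average plus 3 SD, cut at about 150% in these data; inconclusive = fewer than 70 cells counted for the yeast strain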;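 also: median GFP channel fluorescence of the gated AGP1 strain per well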
# MEP2-GFP yeast: modulators of TOR pathway MEP2-GFP in S. cerevisiae. AID 2016. S. cerevisiae MEP2-GFP strain, flow cytometry GFP, 3 h; 100% = DMSO control level. 330,000 tested, 0.51% active. GFP response vs DMSO, % at 10 µM;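 active = GFP response versus DMSO above a set limit, roughly screen mean plus 3 SD, cut at about 180% in these data; inconclusive = fewer than 70 cells counted for a yeast strain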;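 also: median GFP fluorescence of the barcode-gated MEP2-GFP cells per well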
# Efflux pump mplx: blocks antifungal efflux pumps in multiplex yeast assay | S. cerevisiae Candida pump triplex, Nile Red efflux | 330,000 tested, 0.44% active | inhibition, % at 10 µM;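 active = plate passing quality check with inhibition over a set limit, or well fluorescence over plate mean plus 4 SD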;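 also: Nile Red retained in pooled yeast measured as flow cytometry median fluorescence; higher means more Nile Red kept so more efflux inhibition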
# Numbers stand for hits; . = inactive; ? = inconclusive; / = not tested or not shown; [ ] = dose if it differs, or a comment. Sampled rows, rich in hits. Any-hit rate of the full collection: about 1.3%.
SMILES,RPL19A-GFP yeast,CIT2 TOR yeast,LAP4 TOR yeast,AGP1-GFP MLPCN,MEP2-GFP yeast,Efflux pump mplx
CCCOc1ccc(/C=c2\sc3ncnn3c2=O)cc1,.,.,.,.,.,.
Cc1ccc(S(=O)(=O)N2C[C@@H]3[C@H]4CC[C@H](C4)[C@@H]3[C@@H](C)[C@@H]2C2CCCCC2=O)cc1 (stereo not given in full),/,/,/,/,/,.
COC(=O)c1cc(CNC(=O)Cc2ccsc2)ccc1OC,.,?,.,.,298.4[may fluoresce violet],.
O=C(Nc1ccc(OC(F)(F)F)cc1)C1CC(=O)N(Cc2ccco2)C1 (stereo not given),.,.,.,.,.,.
CCN(CC)c1ccc(C2C(C(C)=O)C(=O)CC(C)(O)C2C(C)=O)cc1 (stereo not given),14[may fluoresce violet],?,?,?,249[may fluoresce violet],.
O=C(C1CCN(S(=O)(=O)c2cccs2)CC1)N(c1ccccn1)C1CCCCC1,46[may fluoresce violet],?,.,?,.,.
CCCn1c(=N)c(C#N)cc2c(=O)n3cccc(C)c3nc21,.,.,.,.,.,.
COc1ccc(S(=O)(=O)Nc2ccc(C(F)(F)F)cc2)cc1OC,.,?,.,?,195.6[may fluoresce violet],.
O=C(Cc1ccc(Cl)cc1)Nc1ccc(Br)cn1,.,.,.,.,187.2,.
CC(=O)N(Cc1ccc(Cl)cc1)c1cnccn1,.,?,.,?,293[may fluoresce violet],.
Fc1ccccc1-c1nc(NCCCN2CCOCC2)c2ccccc2n1,.,.,.,.,208,.
O=C(COc1ccc([N+](=O)[O-])cc1)NC(C(=O)O)C(O)c1cccc([N+](=O)[O-])c1 (stereo not given),.,.,.,.,.,.
CCC1(C)Cc2c(sc(NC(=S)NC(=O)c3ccccc3)c2C#N)CO1 (stereo not given),.,.,.,.,.,.
COc1ccc(N2CCN(C(=O)c3ccc(C)cc3)CC2)c([N+](=O)[O-])c1,.,.,.,.,.,.
NC(=O)c1nsc(C(=O)N(c2ccc3c(c2)OCO3)C(C(=O)NCC2CCCO2)c2ccc(F)cc2)c1N (stereo not given),.,.,.,.,.,.
CCCCCCCC1CC(=O)C=C(C)C1C(=O)OCC (stereo not given),.,.,.,.,.,.
CC(C)CC(OC(=O)c1nsc(Cl)c1Cl)C(=O)NC1CCCC1 (stereo not given),43[may fluoresce violet],?,.,?,243[may fluoresce violet],.
Cc1ccc(/C=N/NC(=O)c2ccccn2)s1,.,.,.,.,200,.
C=CCOc1ccc(/C=C/C(=O)OCC(=O)N(C)C2CCS(=O)(=O)C2)cc1 (stereo not given),.,.,.,.,.,.
Nc1c2c(nc3ccc(Br)cc13)N(C1CCCCC1)CC2,.,.,.,.,.,2.4
Cn1nc(-c2ccc(Cl)cc2)nc2c(=O)n(C)c(=O)nc1-2,.,.,203.0,.,.,.
Cc1ccc(NC(=O)CSc2nc(C)c(Cc3ccccc3)c(=O)[nH]2)cc1,.,.,.,.,.,.
COc1ccc(CC(C)N2CCN(Cc3ccccc3)CC2)cc1OC (stereo not given),.,.,.,.,.,.
Cc1ncc2c(n1)-c1cc(F)ccc1SC2,.,.,.,.,177.8,.
COc1cc2c(=O)n(Cc3ccco3)c(=O)n(CC(=O)c3ccc(Br)cc3)c2cc1OC,.,.,.,.,.,.
SMILES,RPL19A-GFP yeast,CIT2 TOR yeast,LAP4 TOR yeast,AGP1-GFP MLPCN,MEP2-GFP yeast,Efflux pump mplx
O=c1[nH]c(CN2CCCCC2)nc2c1C1(CCCCC1)Cc1ccccc1-2,.,157.3,.,.,.,.
O=S(=O)(c1cccc(Br)c1)N1CCN(c2ccnc3cc(Cl)ccc23)CC1,.,174.4[may fluoresce green],.,.,.,.
Cc1ccc2nc3nc(NCC4CCCO4)c(C(=O)NC4CCCC4)cc3c(=O)n2c1 (stereo not given),21.8[may fluoresce violet],?,.,?,266.7[may fluoresce violet],.
O=C(OCc1cccc([N+](=O)[O-])c1)c1cnccn1,.,.,.,.,175.2,.
C/C(=N\NC(=O)c1ccc(Cl)cc1)c1ccc(Br)s1,.,.,.,/,.,.
O=C(Nc1sc2c(c1C(=O)O)CCCC2)c1ccccc1Cl,.,.,.,.,.,.
CCOC(=O)CC(NS(=O)(=O)c1ccc2[nH]cc(C(=O)O)c(=O)c2c1)c1ccc(OCC)c(OC)c1 (stereo not given),.,.,.,.,.,.
CC1=CC(C)[C@H](/C=N/n2c(=O)[nH]c3c([nH]c4ccc(C)cc43)c2=O)C(C)C1 (stereo not given in full),44.1[may fluoresce violet],?,.,?,266.2[may fluoresce violet],.
CC(=O)Nc1ccc(S(=O)(=O)Nc2ccc3[nH]c(=O)[nH]c3c2)cc1,44[may fluoresce violet],?,.,.,653[may fluoresce violet],.
Fc1ccccc1N1CCN(Cc2cc(-c3ccccc3)on2)CC1,.,.,.,.,.,.

# Screening data deposited in PubChem by NMMLSC.
